What all share (experiment): DAPPL (digital affinity profiling via proximity ligation, sequencing); 10 mM Tris-HCl pH 7.5, 50 mM NaCl, 1 mM DTT, 4% glycerol, room temperature, 30 min; GST-TFs on glutathione beads, 16-mer random dsDNA library, 0.1% formaldehyde crosslink after washing; high values mean tight binding
Test [1] concerns the target T1, FLI1 (Homo sapiens, UniProt Q01543 1-452).
T1 sequence: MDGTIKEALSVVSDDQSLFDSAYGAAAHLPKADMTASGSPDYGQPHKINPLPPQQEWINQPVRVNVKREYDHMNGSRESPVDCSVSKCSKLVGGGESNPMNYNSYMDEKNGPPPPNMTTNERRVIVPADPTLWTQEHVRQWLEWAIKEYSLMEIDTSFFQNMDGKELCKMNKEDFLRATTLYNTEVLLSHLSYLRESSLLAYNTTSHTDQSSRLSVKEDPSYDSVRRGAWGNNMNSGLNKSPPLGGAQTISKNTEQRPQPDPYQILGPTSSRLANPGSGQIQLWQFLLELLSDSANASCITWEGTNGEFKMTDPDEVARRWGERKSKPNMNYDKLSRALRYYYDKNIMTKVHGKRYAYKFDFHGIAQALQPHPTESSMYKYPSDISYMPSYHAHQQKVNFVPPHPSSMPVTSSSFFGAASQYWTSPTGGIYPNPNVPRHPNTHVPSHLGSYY
Conditions: protein: recombinant; tags: N-terminal GST; dsDNA, one strand shown. The procedure, abridged:
(§1)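 Pools were built from human transcription factors expressed in yeast as GST fusions, captured on glutathione beads and DNA-barcoded, along with a tag-only sample. Incubation with 200 nmole of a 16-mer random double-stranded DNA library lasted 30 min at room temperature in Tris/NaCl/DTT/glycerol buffer, and was followed by washing, 0.1% formaldehyde crosslinking, proximity ligation, PCR amplification and Illumina NextSeq500 sequencing. Binding signal is the quotient of each hexamer's read frequency for a factor and its frequency for the tag-only sample.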

Test [2] concerns the target T2, ELK1 (Homo sapiens, UniProt P19419 1-428).
T2 sequence: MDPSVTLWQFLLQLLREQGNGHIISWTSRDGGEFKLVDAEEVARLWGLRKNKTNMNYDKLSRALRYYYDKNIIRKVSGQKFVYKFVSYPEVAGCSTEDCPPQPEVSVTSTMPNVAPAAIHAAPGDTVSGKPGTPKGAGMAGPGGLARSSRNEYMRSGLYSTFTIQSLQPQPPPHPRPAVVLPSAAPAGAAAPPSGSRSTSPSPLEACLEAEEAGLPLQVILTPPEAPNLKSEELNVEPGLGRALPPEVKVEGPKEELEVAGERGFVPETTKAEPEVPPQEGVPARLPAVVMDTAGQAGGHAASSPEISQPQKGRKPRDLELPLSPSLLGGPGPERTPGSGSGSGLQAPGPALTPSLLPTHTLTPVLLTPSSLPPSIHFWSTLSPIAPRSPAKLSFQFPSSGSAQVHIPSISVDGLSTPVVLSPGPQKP
The note with it: protein: recombinant; tags: N-terminal GST; dsDNA, one strand shown. The procedure, abridged: as §1

In test [3] the target is T3, GABPA (Homo sapiens, UniProt Q06546 1-454).
T3 sequence: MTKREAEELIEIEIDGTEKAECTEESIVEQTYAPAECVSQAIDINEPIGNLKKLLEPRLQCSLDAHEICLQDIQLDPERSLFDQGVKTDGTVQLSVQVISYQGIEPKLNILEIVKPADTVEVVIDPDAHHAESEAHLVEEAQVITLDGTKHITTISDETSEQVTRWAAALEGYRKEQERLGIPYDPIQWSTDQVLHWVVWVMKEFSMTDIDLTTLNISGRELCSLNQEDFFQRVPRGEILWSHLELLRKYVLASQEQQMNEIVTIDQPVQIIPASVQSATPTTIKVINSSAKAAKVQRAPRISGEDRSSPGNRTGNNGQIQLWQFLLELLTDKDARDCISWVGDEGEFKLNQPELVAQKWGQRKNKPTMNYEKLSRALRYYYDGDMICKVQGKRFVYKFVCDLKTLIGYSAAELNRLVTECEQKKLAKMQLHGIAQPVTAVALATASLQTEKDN
Conditions: protein: recombinant; tags: N-terminal GST; dsDNA, one strand shown. The procedure, abridged:
as §1

In test [4] the target is T4, ERG (Homo sapiens, UniProt P11308 1-479).
T4 sequence: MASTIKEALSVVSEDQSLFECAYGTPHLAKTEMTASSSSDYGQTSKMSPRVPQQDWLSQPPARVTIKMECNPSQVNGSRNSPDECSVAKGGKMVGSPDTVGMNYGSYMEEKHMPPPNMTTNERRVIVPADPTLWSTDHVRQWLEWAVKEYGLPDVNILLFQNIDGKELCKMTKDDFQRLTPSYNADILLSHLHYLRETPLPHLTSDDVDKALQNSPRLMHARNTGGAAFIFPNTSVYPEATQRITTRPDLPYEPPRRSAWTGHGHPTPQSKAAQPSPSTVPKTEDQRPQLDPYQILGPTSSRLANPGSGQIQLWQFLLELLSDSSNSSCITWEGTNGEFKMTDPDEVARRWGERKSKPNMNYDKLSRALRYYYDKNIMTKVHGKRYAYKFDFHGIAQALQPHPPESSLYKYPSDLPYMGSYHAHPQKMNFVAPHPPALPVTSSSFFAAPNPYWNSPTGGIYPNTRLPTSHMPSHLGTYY
Conditions: protein: recombinant; tags: N-terminal GST; dsDNA, one strand shown. The procedure, abridged:
as §1

For test [5], the target named is ELF1 (Homo sapiens, UniProt P32519 1-619). Conditions: protein: recombinant; tags: N-terminal GST; dsDNA, one strand shown. The procedure, abridged:
as §1

Test [6] deals with T5, EHF (Homo sapiens, UniProt Q9NZC4 1-300).
T5 sequence: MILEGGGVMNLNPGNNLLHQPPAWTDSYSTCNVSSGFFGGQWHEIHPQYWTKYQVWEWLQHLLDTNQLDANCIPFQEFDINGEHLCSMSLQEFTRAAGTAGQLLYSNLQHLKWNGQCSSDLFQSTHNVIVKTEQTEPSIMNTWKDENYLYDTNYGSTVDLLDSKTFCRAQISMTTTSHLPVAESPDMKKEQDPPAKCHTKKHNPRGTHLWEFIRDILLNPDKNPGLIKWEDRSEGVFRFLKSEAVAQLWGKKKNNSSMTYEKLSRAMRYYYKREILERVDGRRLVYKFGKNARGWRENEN
Conditions: protein: recombinant; tags: N-terminal GST; dsDNA, one strand shown. The procedure, abridged:
as §1

For test [7], the target named is SPI1 (Homo sapiens, UniProt P17947 1-270). The note with it: protein: recombinant; tags: N-terminal GST; dsDNA, one strand shown. The method in brief: as §1
Test [8] addresses SPIB (Homo sapiens, UniProt Q01892 1-262). Conditions: protein: recombinant; tags: N-terminal GST; dsDNA, one strand shown. The procedure, abridged:
as §1

Test [9] deals with T6, ELK3 (Homo sapiens, UniProt P41970 1-407).
T6 sequence: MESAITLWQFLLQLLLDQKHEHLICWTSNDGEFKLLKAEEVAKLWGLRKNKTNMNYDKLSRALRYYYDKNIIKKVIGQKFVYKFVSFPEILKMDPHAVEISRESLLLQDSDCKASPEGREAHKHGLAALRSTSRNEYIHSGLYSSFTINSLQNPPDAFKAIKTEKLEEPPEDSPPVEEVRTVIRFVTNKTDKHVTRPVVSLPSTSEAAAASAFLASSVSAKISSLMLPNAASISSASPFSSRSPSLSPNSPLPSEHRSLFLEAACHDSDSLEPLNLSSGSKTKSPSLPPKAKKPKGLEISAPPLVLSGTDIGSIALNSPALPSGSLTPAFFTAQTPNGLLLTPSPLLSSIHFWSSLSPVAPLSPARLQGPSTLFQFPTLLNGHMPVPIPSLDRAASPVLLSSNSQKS
The note with it: protein: recombinant; tags: N-terminal GST; dsDNA, one strand shown. The method in brief: as §1

The target in test [10] is T7, FEV (Homo sapiens, UniProt Q99581 1-238).
T7 sequence: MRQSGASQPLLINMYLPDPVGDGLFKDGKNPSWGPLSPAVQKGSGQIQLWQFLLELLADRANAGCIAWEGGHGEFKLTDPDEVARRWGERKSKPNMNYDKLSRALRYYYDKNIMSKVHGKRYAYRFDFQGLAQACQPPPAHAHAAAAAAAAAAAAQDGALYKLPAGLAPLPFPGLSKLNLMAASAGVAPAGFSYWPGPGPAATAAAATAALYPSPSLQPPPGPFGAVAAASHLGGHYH
Conditions: protein: recombinant; tags: N-terminal GST; dsDNA, one strand shown. The procedure, abridged: as §1

In test [11] the target is ETV5 (Homo sapiens, UniProt P41161 1-510). The note with it: protein: recombinant; tags: N-terminal GST; dsDNA, one strand shown. The method in brief:
as §1

Test [12] has as its target HSF1 (Homo sapiens, UniProt Q00613 1-529). Conditions: protein: recombinant; tags: N-terminal GST; chain copies: 3; dsDNA, one strand shown. The method in brief:
as §1

For test [13], the target named is T8, SPIC (Homo sapiens, UniProt Q8N5J4 1-248).
T8 sequence: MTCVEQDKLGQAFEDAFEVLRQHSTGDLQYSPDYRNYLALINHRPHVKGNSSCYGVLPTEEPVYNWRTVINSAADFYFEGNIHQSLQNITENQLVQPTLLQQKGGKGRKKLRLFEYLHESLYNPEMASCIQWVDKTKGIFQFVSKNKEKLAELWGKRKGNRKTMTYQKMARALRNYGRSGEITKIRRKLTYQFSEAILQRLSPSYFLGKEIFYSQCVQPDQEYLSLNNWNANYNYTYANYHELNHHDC
Conditions: protein: recombinant; tags: N-terminal GST; dsDNA, one strand shown. The method in brief: as §1

The target in test [14] is ELF4 (Homo sapiens, UniProt Q99607 1-663). The note with it: protein: recombinant; tags: N-terminal GST; dsDNA, one strand shown. The method in brief:
as §1

The target of test [15] is T9, ELK4 (Homo sapiens, UniProt P28324-2 1-405).
T9 sequence: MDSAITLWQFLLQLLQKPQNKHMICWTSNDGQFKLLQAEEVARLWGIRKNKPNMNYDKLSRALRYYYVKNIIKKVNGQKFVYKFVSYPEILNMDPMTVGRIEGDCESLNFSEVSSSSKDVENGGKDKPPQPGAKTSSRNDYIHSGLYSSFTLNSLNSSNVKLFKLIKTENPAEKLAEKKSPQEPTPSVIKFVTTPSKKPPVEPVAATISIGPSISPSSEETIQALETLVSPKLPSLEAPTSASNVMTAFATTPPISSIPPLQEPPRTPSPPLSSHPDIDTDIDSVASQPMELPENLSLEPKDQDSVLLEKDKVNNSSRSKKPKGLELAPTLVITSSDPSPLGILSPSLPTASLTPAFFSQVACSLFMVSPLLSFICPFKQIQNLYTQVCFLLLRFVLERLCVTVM
Conditions: protein: recombinant; tags: N-terminal GST; dsDNA, one strand shown. The method in brief: as §1

For test [16], the target named is T10, ETV2 (Homo sapiens, UniProt O00321 1-342).
T10 sequence: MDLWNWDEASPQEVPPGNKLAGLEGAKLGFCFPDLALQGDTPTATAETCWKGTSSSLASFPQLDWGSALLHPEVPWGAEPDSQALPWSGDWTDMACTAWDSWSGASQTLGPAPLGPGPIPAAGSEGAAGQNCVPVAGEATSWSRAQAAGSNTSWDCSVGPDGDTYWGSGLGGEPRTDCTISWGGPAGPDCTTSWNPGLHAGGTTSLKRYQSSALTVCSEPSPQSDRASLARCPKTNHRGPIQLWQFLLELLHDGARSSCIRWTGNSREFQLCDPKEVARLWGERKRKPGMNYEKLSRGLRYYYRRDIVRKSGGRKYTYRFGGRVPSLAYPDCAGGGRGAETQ
Conditions: protein: recombinant; tags: N-terminal GST; dsDNA, one strand shown. The method in brief:
as §1

In test [17] the target is T11, ELF3 (Homo sapiens, UniProt P78545 1-371).
T11 sequence: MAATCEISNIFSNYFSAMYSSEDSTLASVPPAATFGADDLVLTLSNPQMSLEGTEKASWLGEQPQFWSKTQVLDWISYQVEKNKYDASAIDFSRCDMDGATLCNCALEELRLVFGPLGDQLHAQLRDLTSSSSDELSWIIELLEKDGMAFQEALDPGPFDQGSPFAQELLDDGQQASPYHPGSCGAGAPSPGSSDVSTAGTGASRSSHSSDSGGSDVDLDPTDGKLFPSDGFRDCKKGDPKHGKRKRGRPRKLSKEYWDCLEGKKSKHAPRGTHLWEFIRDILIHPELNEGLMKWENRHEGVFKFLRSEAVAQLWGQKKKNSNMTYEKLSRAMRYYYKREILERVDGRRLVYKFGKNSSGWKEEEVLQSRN
Conditions: protein: recombinant; tags: N-terminal GST; dsDNA, one strand shown. The procedure, abridged: as §1

The target in test [18] is ETV1 (Homo sapiens, UniProt P50549 1-477). Conditions: protein: recombinant; tags: N-terminal GST; dsDNA, one strand shown. The procedure, abridged: as §1
Chain of ETV1 (P50549 whole entry): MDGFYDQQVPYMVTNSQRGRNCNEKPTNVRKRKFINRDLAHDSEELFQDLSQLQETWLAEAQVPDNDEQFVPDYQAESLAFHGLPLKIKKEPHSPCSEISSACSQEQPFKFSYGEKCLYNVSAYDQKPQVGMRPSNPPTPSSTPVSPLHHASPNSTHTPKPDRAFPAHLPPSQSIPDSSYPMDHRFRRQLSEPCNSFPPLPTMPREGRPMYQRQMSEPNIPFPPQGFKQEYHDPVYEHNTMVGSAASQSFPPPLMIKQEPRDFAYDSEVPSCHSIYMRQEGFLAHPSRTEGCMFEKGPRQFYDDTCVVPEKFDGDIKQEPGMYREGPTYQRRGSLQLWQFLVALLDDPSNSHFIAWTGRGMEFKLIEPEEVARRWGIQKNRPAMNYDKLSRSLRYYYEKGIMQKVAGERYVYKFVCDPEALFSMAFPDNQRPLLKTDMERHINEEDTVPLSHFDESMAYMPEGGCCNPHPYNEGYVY

Chain of ELF1 (P32519 whole entry): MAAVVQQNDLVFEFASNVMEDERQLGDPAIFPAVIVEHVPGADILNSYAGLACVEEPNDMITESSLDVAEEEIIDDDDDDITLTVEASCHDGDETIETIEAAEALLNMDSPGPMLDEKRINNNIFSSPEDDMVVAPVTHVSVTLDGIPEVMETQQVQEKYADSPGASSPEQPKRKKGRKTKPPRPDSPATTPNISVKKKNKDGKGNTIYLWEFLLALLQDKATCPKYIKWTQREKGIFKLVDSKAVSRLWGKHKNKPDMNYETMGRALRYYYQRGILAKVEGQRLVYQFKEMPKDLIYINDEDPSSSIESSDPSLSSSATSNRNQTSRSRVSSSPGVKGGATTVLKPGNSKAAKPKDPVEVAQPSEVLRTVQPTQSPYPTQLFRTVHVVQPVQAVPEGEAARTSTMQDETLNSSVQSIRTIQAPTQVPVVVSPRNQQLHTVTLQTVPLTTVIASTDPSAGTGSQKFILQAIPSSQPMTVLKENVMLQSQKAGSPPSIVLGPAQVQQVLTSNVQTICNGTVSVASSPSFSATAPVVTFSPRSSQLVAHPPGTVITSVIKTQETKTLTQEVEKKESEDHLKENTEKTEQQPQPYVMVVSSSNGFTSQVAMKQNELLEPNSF
Chain of ELF4 (Q99607 whole entry): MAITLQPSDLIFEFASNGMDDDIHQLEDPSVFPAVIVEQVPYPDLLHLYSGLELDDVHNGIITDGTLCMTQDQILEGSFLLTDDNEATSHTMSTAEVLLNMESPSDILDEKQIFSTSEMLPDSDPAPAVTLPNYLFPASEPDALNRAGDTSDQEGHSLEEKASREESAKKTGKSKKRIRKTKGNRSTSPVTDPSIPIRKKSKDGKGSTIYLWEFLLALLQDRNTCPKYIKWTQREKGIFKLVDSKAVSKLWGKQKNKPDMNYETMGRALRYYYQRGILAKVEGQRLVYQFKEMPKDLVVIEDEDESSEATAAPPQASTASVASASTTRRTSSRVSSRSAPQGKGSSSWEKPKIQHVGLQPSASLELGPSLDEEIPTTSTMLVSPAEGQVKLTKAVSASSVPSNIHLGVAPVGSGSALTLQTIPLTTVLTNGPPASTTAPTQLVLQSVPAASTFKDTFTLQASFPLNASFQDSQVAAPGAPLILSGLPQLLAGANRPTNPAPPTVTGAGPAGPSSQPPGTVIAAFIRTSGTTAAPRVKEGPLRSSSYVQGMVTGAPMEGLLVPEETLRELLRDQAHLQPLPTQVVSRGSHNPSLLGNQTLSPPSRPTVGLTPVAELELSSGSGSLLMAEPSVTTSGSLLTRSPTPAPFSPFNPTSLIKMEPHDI
Chain of ETV5 (P41161 whole entry): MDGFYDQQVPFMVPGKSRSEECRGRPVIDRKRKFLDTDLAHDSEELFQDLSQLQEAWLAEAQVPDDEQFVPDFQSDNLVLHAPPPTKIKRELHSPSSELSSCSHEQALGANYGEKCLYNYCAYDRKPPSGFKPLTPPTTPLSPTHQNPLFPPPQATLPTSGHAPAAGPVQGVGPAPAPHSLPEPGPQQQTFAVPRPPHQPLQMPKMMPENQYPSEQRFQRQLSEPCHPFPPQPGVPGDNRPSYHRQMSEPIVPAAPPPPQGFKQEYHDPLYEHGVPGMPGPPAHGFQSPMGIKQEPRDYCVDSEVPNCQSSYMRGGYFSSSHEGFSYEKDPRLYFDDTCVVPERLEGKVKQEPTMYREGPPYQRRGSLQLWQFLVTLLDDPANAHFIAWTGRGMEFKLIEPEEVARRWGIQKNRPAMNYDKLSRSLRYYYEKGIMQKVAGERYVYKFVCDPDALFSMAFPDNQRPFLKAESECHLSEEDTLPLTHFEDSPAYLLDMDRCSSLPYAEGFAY
Chain of HSF1 (Q00613 whole entry): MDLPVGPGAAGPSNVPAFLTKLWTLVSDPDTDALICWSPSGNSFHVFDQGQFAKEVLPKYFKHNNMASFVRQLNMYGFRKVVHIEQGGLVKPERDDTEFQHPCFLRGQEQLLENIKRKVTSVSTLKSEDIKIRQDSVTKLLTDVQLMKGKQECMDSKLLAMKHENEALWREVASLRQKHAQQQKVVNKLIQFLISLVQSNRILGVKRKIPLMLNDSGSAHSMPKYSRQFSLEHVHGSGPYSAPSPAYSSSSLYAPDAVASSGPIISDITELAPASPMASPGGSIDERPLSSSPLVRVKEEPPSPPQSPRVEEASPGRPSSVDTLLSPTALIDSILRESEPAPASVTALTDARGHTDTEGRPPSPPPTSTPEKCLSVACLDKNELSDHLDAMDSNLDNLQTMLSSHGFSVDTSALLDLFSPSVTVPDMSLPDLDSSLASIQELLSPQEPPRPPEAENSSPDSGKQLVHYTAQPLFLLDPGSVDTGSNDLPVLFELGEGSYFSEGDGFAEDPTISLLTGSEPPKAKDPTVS
Chain of SPIB (Q01892 whole entry): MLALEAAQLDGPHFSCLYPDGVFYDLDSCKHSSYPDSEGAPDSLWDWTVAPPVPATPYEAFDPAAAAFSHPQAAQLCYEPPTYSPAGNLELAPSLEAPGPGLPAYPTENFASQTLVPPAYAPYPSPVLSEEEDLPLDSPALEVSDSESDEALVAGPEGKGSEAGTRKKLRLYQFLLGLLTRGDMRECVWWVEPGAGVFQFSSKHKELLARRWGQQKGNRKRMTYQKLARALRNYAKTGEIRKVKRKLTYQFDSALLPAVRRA

Consider ATGGGC, for which the binding signal in test [1] was 1.28 fold enrichment (6-mer frequency, TF over GST control); in test [2], 1.29 fold enrichment (6-mer frequency, TF over GST control); in test [3], 1.3 fold enrichment (6-mer frequency, TF over GST control); in [4], 1.26 fold enrichment (6-mer frequency, TF over GST control); in test [5], 1.27 fold enrichment (6-mer frequency, TF over GST control); in test [6], 1.32 fold enrichment (6-mer frequency, TF over GST control). Further, the binding signal was 1.35 fold enrichment (6-mer frequency, TF over GST control) in [7]; 1.3 fold enrichment (6-mer frequency, TF over GST control) in test [8]; 1.37 fold enrichment (6-mer frequency, TF over GST control) in [9]; 1.28 fold enrichment (6-mer frequency, TF over GST control) in [10]; 1.25 fold enrichment (6-mer frequency, TF over GST control) in test [11]; 1.03 fold enrichment (6-mer frequency, TF over GST control) in test [12]. Moreover, the binding signal was 1.35 fold enrichment (6-mer frequency, TF over GST control) in test [13]; 1.35 fold enrichment (6-mer frequency, TF over GST control) in test [14]; 1.49 fold enrichment (6-mer frequency, TF over GST control) in test [15]; 1.17 fold enrichment (6-mer frequency, TF over GST control) in test [16]; 1.24 fold enrichment (6-mer frequency, TF over GST control) in [17]; 1.19 fold enrichment (6-mer frequency, TF over GST control) in test [18].
